From PubChem BioAssay (EPA / NIEHS)
The source made the active and inactive calls. The calls were made as follows: active = hit-call score of the fitted dose curve at least 0.9, where 1 is the maximum; inactive = score below 0.9.

What was measured:
Settings in all cases: mRNA level, 48 h; actives raise or lower the signal
[1] = read-out: Lipoprotein lipase (LPL), LPL (gene 4023); assay: LTEA_HepaRG_LPL: Life Technologies and Expression Analysis (LTEA) Assay for Lipoprotein lipase (LPL) using HepaRG (AID 2283515)
Summary of the method: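 Read-out is LPL transcript level by qRT-PCR, normalized to three housekeeping genes and fitted bidirectionally against the DMSO control. Human HepaRG cells received chemicals for 48 h at up to 100 uM.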

[2] = read-out: matrix metalloproteinase-10 (MMP10), MMP10 (gene 4319); assay: LTEA_HepaRG_MMP10: Life Technologies and Expression Analysis (LTEA) Assay for matrix metalloproteinase-10 (MMP10) using HepaRG (AID 2283517)
Summary of the method: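 Gain or loss of MMP10 mRNA is fitted relative to the 0.5% DMSO vehicle. The human hepatic line HepaRG receives a 48-hour serum-free exposure, in duplicate, with a maximum concentration of 100 uM.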

MYC, MYC (gene 4609) = assay: LTEA_HepaRG_MYC: Life Technologies and Expression Analysis (LTEA) Assay for MYC using HepaRG (AID 2283518)
Summary of the method: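 Differentiated HepaRG cells exposed 48 h in serum-free induction medium to 8 concentrations (top 100 uM, half-log steps; 0.5% DMSO), duplicate. MYC mRNA measured by Fluidigm qRT-PCR, normalized to ACTB, GAPDH, POLR2A; bidirectional fit versus DMSO.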

[3] = read-out: matrix metalloproteinase-3 (MMP3), MMP3 (gene 4314); assay: LTEA_HepaRG_MMP3: Life Technologies and Expression Analysis (LTEA) Assay for matrix metalloproteinase-3 (MMP3) using HepaRG (AID 2283519)
Summary of the method: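 HepaRG, human; 48 h dosing, 8 conc. (max 100 uM, half-log), duplicate, 0.5% DMSO. Readout: MMP3 transcript by Fluidigm TaqMan qRT-PCR, ACTB/GAPDH/POLR2A-normalised. Gain or loss fitted vs DMSO.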

[4] = read-out: Paternally Expressed 10 (PEG10), PEG10 (gene 23089); assay: LTEA_HepaRG_PEG10: Life Technologies and Expression Analysis (LTEA) Assay for Paternally Expressed 10 (PEG10) using HepaRG (AID 2283520);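 as to AC50: PEG10 transcript by qRT-PCR normalised to ACTB GAPDH and POLR2A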
Summary of the method: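 Chemicals tested on HepaRG cells for 48 h, highest concentration 100 uM. PEG10 expression assessed by qRT-PCR relative to DMSO control.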

[5] = read-out: Protein phosphatase 2A (PPP2R4), PTPA (gene 5524); assay: LTEA_HepaRG_PPP2R4: Life Technologies and Expression Analysis (LTEA) Assay for Protein phosphatase 2A (PPP2R4) using HepaRG (AID 2283522)
Summary of the method: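 Gene-expression endpoint in HepaRG hepatic cells: 48 h treatment across eight half-log concentrations up to 100 uM in 0.5% DMSO. PPP2R4 mRNA by qRT-PCR, normalized to three endogenous control genes.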

[6] = read-out: Phosphatase and tensin (PTEN), PTEN (gene 5728); assay: LTEA_HepaRG_PTEN: Life Technologies and Expression Analysis (LTEA) Assay for Phosphatase and tensin (PTEN) using HepaRG (AID 2283523)
Summary of the method: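 Read-out is PTEN transcript level by multiplexed TaqMan qRT-PCR after 48 h chemical treatment of human HepaRG cultures in serum-free induction medium. Concentrations spanned 100 uM downward in half-log steps, 0.5% DMSO throughout; activity fitted in both directions against vehicle.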

[7] = read-out: Pyruvate Dehydrogenase Kinase 4 (PDK4), PDK4 (gene 5166); assay: LTEA_HepaRG_PDK4: Life Technologies and Expression Analysis (LTEA) Assay for Pyruvate Dehydrogenase Kinase 4 (PDK4) using HepaRG (AID 2283525)
Summary of the method: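 In this multiplexed human HepaRG expression assay, cells are treated 48 h with test chemicals across an eight-point range starting at 100 uM. PDK4 mRNA changes, normalized to ACTB/GAPDH/POLR2A, are fitted in both directions relative to vehicle.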

[8] = read-out: NAD(P)H dehydrogenase [quinone] 1 (NQO1), NQO1 (gene 1728); assay: LTEA_HepaRG_NQO1: Life Technologies and Expression Analysis (LTEA) Assay for NAD(P)H dehydrogenase [quinone] 1 (NQO1) using HepaRG (AID 2283526)
Summary of the method: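 Human HepaRG hepatic cells received chemicals for 48 h in serum-free induction medium with 0.5% DMSO, up to 100 uM. Expression was assessed by TaqMan qRT-PCR against housekeeping controls and fitted bidirectionally against DMSO.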

[9] = read-out: Nuclear factor erythroid 2-related factor 2 (Homo sapiens) (UniProt Q16236); assay: LTEA_HepaRG_NFE2L2: Life Technologies and Expression Analysis (LTEA) Assay for Nuclear factor erythroid 2-related factor 2 (NFE2L2) Transcription Factor using HepaRG (AID 2283527)
Summary of the method: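 Transcript level of NFE2L2 is the read-out, measured by microfluidic TaqMan qRT-PCR and normalized to three housekeeping genes. Human HepaRG cultures received test chemical for 48 h at up to 100 uM in half-log steps. Gain or loss of signal is fitted relative to 0.5% DMSO.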

[10] = read-out: succinate dehydrogenase complex iron sulfur subunit B (SDHB), SDHB (gene 6390); assay: LTEA_HepaRG_SDHB: Life Technologies and Expression Analysis (LTEA) Assay for succinate dehydrogenase complex iron sulfur subunit B (SDHB) using HepaRG (AID 2283528)
Summary of the method: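 Readout is SDHB transcript level by qRT-PCR, normalised to three housekeeping genes and fitted bidirectionally against 0.5% DMSO vehicle. Human HepaRG cells were treated for 48 h at up to 100 uM.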

[11] = read-out: Signal transducer and activator of transcription 3 (Homo sapiens) (UniProt P40763); assay: LTEA_HepaRG_STAT3: Life Technologies and Expression Analysis (LTEA) Assay for Signal transducer and activator of transcription (STAT3) using HepaRG (AID 2283529)
Summary of the method: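 Read-out is STAT3 mRNA level by qRT-PCR, normalized to three housekeeping genes, in human HepaRG liver cells treated for 48 h. Concentrations ran from 100 uM downward in half-log steps; curves were fitted for gain or loss relative to 0.5% DMSO.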

[12] = read-out: sulfotransferase 2A1 (SULT2A1), SULT2A1 (gene 6822); assay: LTEA_HepaRG_SULT2A1: Life Technologies and Expression Analysis (LTEA) Assay for sulfotransferase 2A1 (SULT2A1) using HepaRG (AID 2283531)
Summary of the method: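 HepaRG human liver cells, 48 h exposure in serum-free induction medium to 8 half-log concentrations topping at 100 µM (0.5% DMSO), duplicate wells. SULT2A1 mRNA measured by TaqMan qRT-PCR, normalized to ACTB/GAPDH/POLR2A; bidirectional fit against DMSO.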

[13] = read-out: Transforming Growth Factor (TGFA), TGFA (gene 7039); assay: LTEA_HepaRG_TGFA: Life Technologies and Expression Analysis (LTEA) Assay for Transforming Growth Factor (TGFA) using HepaRG (AID 2283532)
Summary of the method: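 HepaRG (human liver line), 48 h exposure, 8 conc. half-log down from 100 uM, 0.5% DMSO vehicle, duplicates; serum-free induction medium. TGFA mRNA by TaqMan qRT-PCR, ACTB/GAPDH/POLR2A normalization; gain/loss fit vs DMSO.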

[14] = read-out: Transforming Growth Factor (TGFB1), TGFB1 (gene 7040); assay: LTEA_HepaRG_TGFB1: Life Technologies and Expression Analysis (LTEA) Assay for Transforming Growth Factor (TGFB1) Transporter using HepaRG (AID 2283533)
Summary of the method: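 Differentiated HepaRG cells exposed 48 hr in serum-free induction medium to eight half-log concentrations up to 100 uM (0.5% DMSO), duplicate; TGFB1 mRNA by TaqMan qRT-PCR normalised to ACTB, GAPDH, POLR2A; bidirectional fit against DMSO.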

[15] = read-out: Nuclear factor NF-kappa-B p105 subunit (Homo sapiens) (UniProt P19838); assay: LTEA_HepaRG_NFKB1: Life Technologies and Expression Analysis (LTEA) Assay for Nuclear Factor Kappa B Subunit 1 (NFKB1) using HepaRG (AID 2283521)
Summary of the method: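 HepaRG, 48 h exposure; 8-pt half-log series from 100 uM in 0.5% DMSO; duplicates. Readout: NFKB1 mRNA by qRT-PCR (Fluidigm arrays), housekeeping-normalized. Gain/loss fit vs DMSO baseline.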

[16] = read-out: solute carrier (SLC22A1), SLC22A1 (gene 6580); assay: LTEA_HepaRG_SLC22A1: Life Technologies and Expression Analysis (LTEA) Assay for solute carrier (SLC22A1) using HepaRG (AID 2283524)
Summary of the method: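 HepaRG (human liver line), 48 h dosing in serum-free induction medium; 8 conc., half-log down from 100 uM, 0.5% DMSO vehicle, duplicates. Endpoint: SLC22A1 mRNA, qRT-PCR, housekeeping-normalized; gain/loss fit vs DMSO.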

[17] = read-out: solute carrier (SLCO1B1), SLCO1B1 (gene 10599); assay: LTEA_HepaRG_SLCO1B1: Life Technologies and Expression Analysis (LTEA) Assay for solute carrier (SLCO1B1) using HepaRG (AID 2283530)
Summary of the method: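 Differentiated human HepaRG cells were exposed for 48 h in serum-free induction medium to eight half-log concentrations, top 100 uM, in 0.5% DMSO. SLCO1B1 mRNA was measured by qRT-PCR, normalized to ACTB, GAPDH and POLR2A, and fitted bidirectionally against DMSO.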

[18] = read-out: MicroRNA 122 (MIR122), gene 406906; assay: LTEA_HepaRG_MIR122: Life Technologies and Expression Analysis (LTEA) Assay for MicroRNA 122 (MIR122) using HepaRG (AID 2283516); also: the transcript read is the microRNA miR-122
Summary of the method: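 HepaRG, 48 h exposure, 8-pt half-log from 100 uM, 0.5% DMSO; TaqMan qRT-PCR; bidirectional fit vs DMSO.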

Measured: AC50

Signal transducer and activator of transcription 3 (Homo sapiens), sequence (P40763 whole entry, looked up): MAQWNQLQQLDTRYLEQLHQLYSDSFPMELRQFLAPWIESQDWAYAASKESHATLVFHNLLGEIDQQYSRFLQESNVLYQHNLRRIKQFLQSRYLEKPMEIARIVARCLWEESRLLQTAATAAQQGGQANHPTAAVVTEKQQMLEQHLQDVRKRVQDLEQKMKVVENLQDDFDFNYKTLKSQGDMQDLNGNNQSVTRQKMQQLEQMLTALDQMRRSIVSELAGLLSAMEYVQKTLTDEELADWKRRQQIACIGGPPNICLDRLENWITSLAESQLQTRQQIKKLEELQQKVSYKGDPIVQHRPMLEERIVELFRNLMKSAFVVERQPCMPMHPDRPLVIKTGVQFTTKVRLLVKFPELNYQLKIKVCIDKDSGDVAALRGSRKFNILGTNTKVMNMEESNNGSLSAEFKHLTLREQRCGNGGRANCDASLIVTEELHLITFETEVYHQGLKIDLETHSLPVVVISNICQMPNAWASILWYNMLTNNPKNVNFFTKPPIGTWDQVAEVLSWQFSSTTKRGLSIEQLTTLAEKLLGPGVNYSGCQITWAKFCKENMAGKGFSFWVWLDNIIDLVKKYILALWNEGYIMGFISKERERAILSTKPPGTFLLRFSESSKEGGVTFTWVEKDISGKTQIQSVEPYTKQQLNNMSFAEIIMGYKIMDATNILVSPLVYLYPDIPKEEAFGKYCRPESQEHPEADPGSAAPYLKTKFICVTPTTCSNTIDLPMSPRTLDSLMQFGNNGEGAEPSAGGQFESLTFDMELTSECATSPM
Nuclear factor erythroid 2-related factor 2 (Homo sapiens), sequence (Q16236 whole entry, looked up): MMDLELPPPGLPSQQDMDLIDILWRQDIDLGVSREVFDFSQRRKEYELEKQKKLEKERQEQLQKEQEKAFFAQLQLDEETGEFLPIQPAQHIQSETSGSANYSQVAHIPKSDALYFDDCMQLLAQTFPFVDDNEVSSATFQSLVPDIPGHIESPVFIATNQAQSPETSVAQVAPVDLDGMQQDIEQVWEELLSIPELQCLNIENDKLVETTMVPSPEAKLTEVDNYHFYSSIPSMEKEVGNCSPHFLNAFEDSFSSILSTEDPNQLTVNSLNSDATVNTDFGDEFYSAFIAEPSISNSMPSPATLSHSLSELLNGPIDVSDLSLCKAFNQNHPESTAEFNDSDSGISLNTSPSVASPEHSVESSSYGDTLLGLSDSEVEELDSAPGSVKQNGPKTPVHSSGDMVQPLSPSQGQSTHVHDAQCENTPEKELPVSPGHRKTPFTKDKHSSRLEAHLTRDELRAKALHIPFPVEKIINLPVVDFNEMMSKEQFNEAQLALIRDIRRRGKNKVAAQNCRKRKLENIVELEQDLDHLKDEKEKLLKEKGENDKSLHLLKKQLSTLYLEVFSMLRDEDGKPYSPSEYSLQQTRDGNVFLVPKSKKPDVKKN
Nuclear factor NF-kappa-B p105 subunit (Homo sapiens), sequence (P19838 whole entry, looked up): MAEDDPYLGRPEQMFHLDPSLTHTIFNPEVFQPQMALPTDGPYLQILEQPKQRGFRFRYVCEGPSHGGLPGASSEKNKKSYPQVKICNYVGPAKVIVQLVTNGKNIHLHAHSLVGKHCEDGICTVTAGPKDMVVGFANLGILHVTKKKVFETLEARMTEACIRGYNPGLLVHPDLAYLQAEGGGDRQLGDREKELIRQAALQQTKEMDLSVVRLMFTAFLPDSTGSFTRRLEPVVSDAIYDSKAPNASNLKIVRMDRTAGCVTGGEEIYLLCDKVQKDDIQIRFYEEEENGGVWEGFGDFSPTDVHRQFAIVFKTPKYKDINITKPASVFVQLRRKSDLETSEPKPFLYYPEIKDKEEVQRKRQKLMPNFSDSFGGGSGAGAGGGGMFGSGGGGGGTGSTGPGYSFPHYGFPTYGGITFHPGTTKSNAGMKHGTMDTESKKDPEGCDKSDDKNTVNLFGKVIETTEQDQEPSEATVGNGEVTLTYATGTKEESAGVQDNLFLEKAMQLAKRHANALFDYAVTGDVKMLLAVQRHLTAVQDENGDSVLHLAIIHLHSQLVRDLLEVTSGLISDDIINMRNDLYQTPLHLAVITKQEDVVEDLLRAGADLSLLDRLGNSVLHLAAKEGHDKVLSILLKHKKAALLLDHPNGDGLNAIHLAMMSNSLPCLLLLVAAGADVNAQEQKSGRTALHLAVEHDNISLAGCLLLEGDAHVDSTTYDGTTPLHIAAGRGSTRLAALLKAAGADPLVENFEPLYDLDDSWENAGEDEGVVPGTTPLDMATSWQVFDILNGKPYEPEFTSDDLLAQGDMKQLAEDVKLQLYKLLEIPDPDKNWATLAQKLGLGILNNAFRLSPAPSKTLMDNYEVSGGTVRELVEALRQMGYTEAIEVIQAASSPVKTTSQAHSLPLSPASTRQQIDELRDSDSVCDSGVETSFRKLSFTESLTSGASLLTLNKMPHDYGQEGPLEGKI

CCOc1ccc2[nH]cc(C(=O)NCc3ccccc3)c(=O)c2n1
active: [4] 50 µM
not listed: [15] | [16] | [17] | [18]
inactive: all other assays above

COc1cc(C(C)C)c2c(c1)S(=O)(=O)N(COc1cc(=O)n3cccc(OCCN4CCCCC4)c3n1)C2=O
active: [1] 21.2 µM | [2] 21.1 µM | [3] 19.7 µM | [4] 19.5 µM | [6] 22.6 µM | [16] 20.8 µM | [9] 22.8 µM | [17] 21.1 µM | [12] 23.7 µM
not listed: [18]
inactive: all other assays above

COc1cc2c(c(OC)c1OC)-c1ccc(OC)c(=O)cc1[C@@H](NC(C)=O)CC2
inactive: [15] | [5] | [6] | [9] | [11]
active: [1] 0.096 µM | [2] 0.0147 µM | MYC, MYC (gene 4609) 0.144 µM | [3] 0.152 µM | [4] 0.112 µM | [7] 0.0626 µM | [8] 0.148 µM | [10] 0.138 µM | [17] 0.136 µM | [12] 0.181 µM | [13] 0.0871 µM | [14] 0.04 µM

C[C@@H](Oc1ccc(CNC(=O)c2cccnc2Oc2ccc3c(c2)OCO3)c(F)c1)C(=O)O
active: [7] 50 µM
not listed: [3] | [17] | [18]
inactive: all other assays above

NC(=O)N(O)[C@@H]1COc2cc(OCc3ccccc3)ccc21
not listed: [16] | [17] | [18]
inactive: all other assays above

Nc1ccn([C@@H]2O[C@H](CO)[C@@H](O)[C@@H]2O)c(=O)n1
not listed: [15] | [18]
inactive: all other assays above

c1ccc2ncccc2c1
active: [9] 50 µM
not listed: [15] | [18]
inactive: all other assays above

CC[C@H](C)C(=O)O[C@H]1C[C@H](O)C=C2C=C[C@H](C)[C@H](CC[C@@H](O)C[C@@H](O)CC(=O)O)[C@H]21
not listed: [16] | [17]
inactive: all other assays above

CC(C)CC(C)O (stereo not drawn)
not listed: [17] | [18]
inactive: all other assays above

COS(C)(=O)=O
not listed: [17] | [18]
inactive: all other assays above

CCc1cccc(CC)c1N
not listed: [15] | [16] | [17]
inactive: all other assays above

CCCC(CCC)C(=O)O
not listed: [18]
inactive: all other assays above

CCOC(N)=O
not listed: [15] | [16] | [17] | [18]
inactive: all other assays above

Cc1ccc(S(=O)(=O)NC(=O)NN2CCCCCC2)cc1
not listed: [16] | [17] | [18]
inactive: all other assays above

OC[C@H]1O[C@@H]2O[C@H]3[C@H](O)[C@@H](O)[C@@H](O[C@H]4[C@H](O)[C@@H](O)[C@@H](O[C@H]5[C@H](O)[C@@H](O)[C@@H](O[C@H]6[C@H](O)[C@@H](O)[C@@H](O[C@H]7[C@H](O)[C@@H](O)[C@@H](O[C@H]1[C@H](O)[C@H]2O)O[C@@H]7CO)O[C@@H]6CO)O[C@@H]5CO)O[C@@H]4CO)O[C@@H]3CO
not listed: [15] | [16] | [18]
inactive: all other assays above
